BaF3 tox = counter-screen for JAK2V617F inhibitors: parental Ba/F3 viability inhibitors; actives 1.1% (n = 220,000); inhibition, % at 5.6 µM; CellTiter-Glo ATP luminescence; AID 1486;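 active = inhibition above a per-campaign cutoff, the mean inhibition of all tested compounds plus 3 SD, cut at about 27% in these data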;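 also: 0% = DMSO wells and 100% = JAK Inhibitor I control wells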
aSyn 5UTR inh = 5' untranslated region of α-synuclein, MLPCN primary screen; actives 0.82% (n = 300,000); inhibition, % (tested at 7.5 µM); alpha-synuclein 5'UTR reporter, inhibitor activity; in the data active = inhibition above about 60%; inconclusive = no clear call, values can overlap the other calls;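 also: H4 neuroglioblastoma cells stably carrying SNCA 5'UTR luciferase fusion; 0% = DMSO wells and 100% = positive control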
Ba/F3 V617F tox = loss of viability in JAK2V617F-driven Ba/F3 cells. Ba/F3 EpoR-JAK2V617F viability, ATP luminescence. inhibition, % at 5.6 µM. actives 1.1% (n = 220,000);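 active = inhibition above the campaign mean plus 3 SD over all tested compounds, cut at about 24% in these data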;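 also: cytokine-independent growth of Ba/F3 cells driven by EpoR plus mutant JAK2; 0% = DMSO-treated cells and 100% = JAK inhibitor I control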
KLF5 inhibitor = suppresses KLF5 promoter-driven expression; DLD-1 KLF5 promoter-luciferase reporter, luminescence; inhibition, % at 5 µM; actives 0.23% (n = 290,000); AID 1700;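 active = inhibition above a per-plate limit of that plate's mean compound inhibition plus 3 SD, cut at about 60% in these data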;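 also: 0% = DMSO wells and 100% = LY294002 at 200 µM; higher means less KLF5 promoter-driven luciferase light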
APP 5UTR inh = APP translation inhibition; actives 0.82% (n = 190,000); SH-SY5Y APP 5'UTR-luciferase reporter, luminescence; inhibition, % at 2 µM;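 active = inhibition above a set limit, derived from the sample mean plus 3 SD, cut at about 45% in these data; inconclusive = one replicate passes the limit while the other fails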
IEC-6 tox = kills IEC-6 intestinal cells in KLF5 counter-screen | IEC-6 cytotoxicity, luminescence viability | AID 1825 | actives 0.78% (n = 290,000) | inhibition, % at 5 µM; in the data active = inhibition above about 22%;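 also: 0% = plate median of test compound wells and 100% = cytotoxic reference compound wells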
Numbers without * were called inactive; ? = inconclusive; . = not tested or not shown. Sampled rows, rich in hits. Any-hit rate of the full collection: about 2.2%.

SMILES	BaF3 tox	aSyn 5UTR inh	Ba/F3 V617F tox	KLF5 inhibitor	APP 5UTR inh	IEC-6 tox
O=C(NC1(C(F)(F)F)Oc2ccccc2O1)N1CCC2(CC1)OCCO2	3.6	-15.3	7.7	-5.9	13.6	2.9
CCN(CC)C(=O)c1ccc2c(c1)C1C=CCC1C(C(=O)O)N2 (stereo not given)	.	-12.2	.	2.6	.	-16.9
COc1ccc(-c2nc3ccc(C(=O)N4CCC5(CC4)OCCO5)cc3nc2-c2ccc(OC)cc2)cc1	.	-5.2	.	12.5	.	-4.6
O=Cc1cn(Cc2ccc(F)cc2)c2ccccc12	3.2	70.7*	0.0	-22.8	5.6	-2.4
CC1(C)OC(c2ccccc2)=C/C(=C/C=C2C(=O)NC(=S)NC2=O)O1	42.4*	15.9	-2.2	1.4	-10.9	-7.2
O=c1c2ccccc2nc(CSc2ncnc3nc[nH]c23)n1-c1ccccc1	31.8*	19.9	8.9	3.6	-6.5	10.1
O=Cc1cn(Cc2ccc([N+](=O)[O-])cc2)c2ccccc12	0.5	72.5*	-0.2	0.5	15.4	-0.4
CCC1=CCN(CCc2c(C)[nH]c3ccccc23)CC1	.	-9.1	.	.	.	.
COc1ccc(CCNCc2ccccc2F)cc1OC	1.9	-6.8	-4.1	-37.9	36.7	1.0
O=C(NC1(C(F)(F)F)Oc2ccc(Cl)cc2O1)N1CCC2(CC1)OCCO2 (stereo not given)	19.9	-72.7	44.4*	-11.1	47.8*	4.1
COc1cccc(OCc2cc(C(=O)N3C[C@H]4C[C@@H](C3)c3cccc(=O)n3C4)no2)c1	.	-173.8	.	-89.7	.	-1.8
C[C@H]1O[C@@H](OC2CC[C@]3(C=O)[C@H]4CC[C@]5(C)[C@@H](C6=CC(=O)OC6)CC[C@]5(O)[C@@H]4CC[C@]3(O)C2)CC2OC(C)(C)OC21 (stereo not given in full)	.	95.7*	.	109.8*	.	-4.6
CCOc1ccc(Cl)cc1CNCCc1ccccc1F	63.3*	-1.4	28.8*	-30.9	.	0.0
CSC1=NP(=S)(SC)N2CCCC2=C1C#N (stereo not given)	4.3	4.6	0.5	-5.1	-3.3	1.3
Cc1ccc2cc(CNCCc3ccccc3C)c(=O)[nH]c2c1	.	-1.1	.	-36.7	.	2.4
Cc1nc2ccccc2c(=O)n1/N=C/c1cc(Br)cc(Br)c1O	.	-8.6	.	.	.	.
COc1ccc(C[C@H]2NC[C@H](O)[C@H]2OC(C)=O)cc1	.	112.3*	.	.	.	.
CCOc1cccc(=NC2CCCCC2)c2c(C)n(C)c(C)c12	64.7*	30.5	72.8*	-10.9	.	3.1
CC12CC[C@H]3[C@@H](CCC4(O)C[C@H](O)CCC34/C=N/NC(=O)c3ccccc3Cl)C1(O)CCC2C1=CC(=O)OC1 (stereo not given in full)	-1.5	7.9	-0.6	-38.1	.	-0.4
O=c1c2ccccc2nc(CSc2ncnc3nc[nH]c23)n1-c1ccccc1Cl	16.8	19.4	11.5	-16.4	5.3	4.6
COc1ccc(C(=O)C(Cc2ccccc2)N(C)C)cc1 (stereo not given)	36.5*	-21.0	35.4*	-19.9	-7.1	0.4
COc1ccc(C(C)=O)cc1CC(C(=O)c1ccc(C)c(C)c1)N(C)C (stereo not given)	2.9	8.0	-4.2	1.4	11.8	2.2
Cc1cc(C)cc(N2C(=O)NC(=O)/C(=C\C=C\c3ccco3)C2=O)c1	5.1	-116.3	0.8	-17.1	46.5*	-5.7
O=c1c2ccccc2nc(/C=C/c2ccc([N+](=O)[O-])o2)n1-c1ccc(O)cc1	2.6	100.5*	3.3	-30.9	80.3*	-3.8
CN1C(C(=O)N2CCC3(CC2)OCCO3)=CC(c2ccc(F)cc2)=NS1(=O)=O	.	9.6	.	6.6	.	8.8
SMILES	BaF3 tox	aSyn 5UTR inh	Ba/F3 V617F tox	KLF5 inhibitor	APP 5UTR inh	IEC-6 tox
Fc1ccc(C(OCCN2CCN(CCCc3ccccc3)CC2)c2ccc(F)cc2)cc1	.	105.9*	.	.	.	.
CCc1cc(=O)oc2c(C)c(OCC(=O)N3C[C@H]4C[C@@H](C3)c3cccc(=O)n3C4)ccc12	.	-5.3	.	-9.7	.	5.9
CCN1CCC(NCC2CCCCC2)CC1	.	-8.7	.	16.4	.	2.2
Cc1ccc(Cn2cc(C=O)c3ccccc32)cc1	.	47.7	.	1.5	.	-1.7
COc1ccc(O)c2c(=O)c3c(OC)cc4c(c3oc12)C1C=COC1O4 (stereo not given)	7.8	94.0*	3.9	1.8	.	29.9*
O=C(CCC(=O)N1C[C@H]2C[C@@H](C1)c1cccc(=O)n1C2)NCc1ccccc1	.	35.6	.	0.4	.	-5.1
CC(=NCc1ccc(F)cc1)c1c(O)n(C)c(=O)n(C)c1=O	30.9*	39.1	35.4*	43.3	11.2	6.8
CCCCCCCCCCCCCCCC[N+](C)(C)C	.	97.6*	.	.	.	.
O=c1[nH]sc2cc(F)ccc12	-0.6	-38.5	27.8*	-10.3	5.6	1.4
C[C@H]1O[C@@H](O[C@H]2[C@@H](O)C[C@H](O[C@H]3[C@@H](O)C[C@H](O[C@H]4CC[C@@]5(C)[C@H](CC[C@@H]6[C@@H]5CC[C@]5(C)[C@@H](C7=CC(=O)OC7)CC[C@]65O)C4)O[C@@H]3C)O[C@@H]2C)C[C@H](O)[C@@H]1O	5.7	.	-0.6	100.0*	94.4*	4.9
Cc1cccnc1-n1c(-c2ccccc2)nc2ccccc2c1=O	6.2	-1.0	0.8	-41.0	2.5	-3.0
O=c1ccc2cc(O[C@@H]3O[C@@H](CO)[C@H](O)[C@@H](O)[C@@H]3O)c(O)cc2o1	.	-17.4	.	-20.1	.	-5.6
COc1ccc(C(C)=O)cc1CC(C(=O)c1ccc(F)cc1)N(C)C (stereo not given)	40.0*	-2.8	0.9	-18.3	-4.8	-4.3
CCCCCOc1ccc(C)cc1CN(CCCl)CCCl	2.3	-12.6	-4.3	-18.1	.	-3.4
Cc1ccc(-c2nc3ccccc3c(=O)n2-c2ncccc2C)cc1	95.5*	24.3	2.3	-17.4	19.8	4.6
COC(=O)CSC1=NP(=S)(SCC(=O)OC)N2CCCC2=C1C#N (stereo not given)	77.7*	-7.3	-0.2	-9.2	-0.1	-2.9
Fc1cccc(C2NCc3ccccc3-n3cccc32)c1 (stereo not given)	.	-15.4	.	-9.6	.	-0.9
CN(C)C(Cc1ccccc1)C(=O)c1ccc(-c2ccccc2)cc1 (stereo not given)	5.7	-31.2	1.1	-15.0	.	0.5
CCN(CC)C(=O)c1ccc(NC(=O)Nc2ccccc2F)cc1	43.0*	?	43.3*	35.1	-121.3	28.2*
OCC[n+]1c2ccccc2nc2ccc(N3CCOCC3)cc21	31.1*	32.6	18.9	-12.1	.	8.4
COc1cc2c(cc1OC)-c1c(OC)c(OC)c(OC)c3ccnc(c13)C2=O	10.1	103.6*	9.7	10.9	25.8	14.8
N=c1sccn1Cc1ccccc1F	.	-5.6	.	-21.5	.	-2.2
O=C(Cn1cnc2ccccc2c1=O)NCCC(=O)N1CCC2(CC1)OCCO2	6.2	-18.6	-2.8	-29.2	0.1	-3.8
CC1=C2[C@@H]3OC(=O)[C@H](C)C3CC[C@@]2(C)C=CC1=O (stereo not given in full)	.	3.7	.	-19.1	.	-1.2
O=C(Cn1cnc2ccccc2c1=O)NCC(=O)N1CCC2(CC1)OCCO2	37.2*	-6.0	-0.3	-19.2	-4.8	-0.2

Source: PubChem BioAssay
